Most compounds without a hit are left out; they make up all but 1.4% or so of the library.
Bim-Bcl-XL: inhibitors of Bim-Bcl-XL interaction, human | Q07817 | Bim peptide-Bcl-XL binding, bead flow cytometry, fluorescence | inhibition, % at 10 µM | 190,000 compounds, 0.04% hits | AID 1007
Bcl-2 Bim block: inhibitors of Bim-Bcl-2 interaction, human. AID 950. 190,000 compounds, 0.06% hits. inhibition, % at 10 µM. Bead-based flow cytometry, Bim peptide-Bcl-2 binding. P10415; in the data active means inhibition above about 40%
Target sequence (P10415 whole entry, looked up): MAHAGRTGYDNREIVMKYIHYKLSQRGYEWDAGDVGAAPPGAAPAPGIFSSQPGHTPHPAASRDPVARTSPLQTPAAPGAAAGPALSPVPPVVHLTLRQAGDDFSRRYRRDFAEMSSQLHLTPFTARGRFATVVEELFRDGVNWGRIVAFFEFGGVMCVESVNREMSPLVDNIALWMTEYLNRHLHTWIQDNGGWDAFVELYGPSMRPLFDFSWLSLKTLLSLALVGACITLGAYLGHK
Bim-Bcl-B: human Bim-Bcl-B interaction inhibition | inhibition, % at 10 µM | Q9HD36 | AID 951 | 190,000 compounds, 0.073% hits | bead-based flow cytometry, Bim peptide-Bcl-B binding
Bfl-1 Bim block: disrupts Bim binding to human Bfl-1. Bead-based flow cytometry, Bim-Bfl-1 binding inhibition. 190,000 compounds, 0.12% hits. inhibition, % at 10 µM. Q16548
Target sequence (Q16548 whole entry, looked up): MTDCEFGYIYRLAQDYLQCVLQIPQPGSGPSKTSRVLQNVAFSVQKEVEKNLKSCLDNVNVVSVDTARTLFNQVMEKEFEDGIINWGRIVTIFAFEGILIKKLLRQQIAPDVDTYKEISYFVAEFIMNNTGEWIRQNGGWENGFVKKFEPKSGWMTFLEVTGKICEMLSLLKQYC
Bim-Bcl-W: human Bim-Bcl-W interaction inhibition. Q92843. bead-based flow cytometry, Bim peptide-Bcl-W binding. inhibition, % at 10 µM. 190,000 compounds, 0.02% hits;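 further: higher means less fluorescent Bim peptide bound to Bcl-W beads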
Target sequence (Q92843 whole entry, looked up): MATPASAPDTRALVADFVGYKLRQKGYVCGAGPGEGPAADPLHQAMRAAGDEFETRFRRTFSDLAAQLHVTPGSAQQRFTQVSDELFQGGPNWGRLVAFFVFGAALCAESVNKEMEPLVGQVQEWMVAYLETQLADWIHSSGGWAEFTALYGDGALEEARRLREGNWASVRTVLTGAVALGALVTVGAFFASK
Wee1 stabilizer: blocks degradation of human Wee1 kinase; P30291; HeLa Luc-Wee1K328M stability, luciferase luminescence; 100% = proteasome inhibitor MG132 effect; reporter increase, % at 5 µM; 220,000 compounds, 1.2% hits; AID 1321;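 active means activation above the mean of all tested compounds plus 3 SD, set per screening run, cut at about 8.8% in these data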;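 further: cells exposed to compound for 20 h before luminescence read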
Numbers stand for hits; n = inactive; x = not tested or not shown. Unless noted, no stated cut-off is given here; in the data, active means inhibition above about 40%.

SMILES | Bim-Bcl-XL | Bcl-2 Bim block | Bim-Bcl-B | Bfl-1 Bim block | Bim-Bcl-W | Wee1 stabilizer
CCCOc1ccc(C(C)=O)cc1CSCCC#N | n | n | n | n | n | n
CC(C)Sc1nc(SCC(=O)NCc2ccco2)c2c3c(sc2n1)COC(C)(C)C3 | n | n | n | n | n | 9.8
Cc1cc(C)cc(N(C(=O)C(F)(F)F)C(C(=O)NC2CCCCC2)c2cccs2)c1 (stereo not drawn) | n | n | n | n | n | 11.3
O=C(CCC(=O)N(CC(=O)NC1CCCCC1)Cc1cccs1)Nc1nccs1 | x | x | x | x | x | n
CC(=O)c1cc(C(=O)N2CCc3c([nH]c4ccccc34)C2CC(C)C)[nH]n1 (stereo not drawn) | n | n | n | n | n | n
CNC(=S)N/N=C/C1=CCC2CC1C2(C)C (stereo not drawn) | n | 69.0 | 65.0 | 52.0 | n | n
CCN1/C(=C/c2ccc3cc(C)cc(C)c3[n+]2CC)Sc2cc(C)ccc21 | n | n | n | 45 | n | n
CC1CCC2C(=O)N(c3ccccc3OC(=O)c3ccccc3F)C(=O)C2C1 (stereo not drawn) | n | n | n | n | n | 9.5
CCn1cc(C(=O)OCC(=O)N(C)C2CCS(=O)(=O)C2)c(=O)c2ccc(C)nc21 (stereo not drawn) | n | n | n | n | n | n
CSc1nnc2n(CCc3ccccc3)c(=O)c3c4c(sc3n12)CCCC4 | x | x | x | x | x | n
COc1ccc(/C=N/Nc2nncc3ccccc23)c(OC)c1 | n | n | n | n | n | 8.9
Cc1ccc(NS(=O)(=O)N(C)C)cc1 | n | n | n | n | n | 9.8
Cc1c(O)ccc(-c2n[nH]c(C(=O)O)c2-c2nc3ccccc3s2)c1O | x | x | x | x | x | 10.0
COC(=O)c1nc(N)sc1C | n | n | n | n | n | n
O=C(NCc1ccc(F)cc1)C1CCC(=O)N1C1CCCCC1 (stereo not drawn) | n | n | n | n | n | 10.4
CC(=O)c1ccc(N2CCN(C(=O)/C=C/c3ccc(S(=O)(=O)NCc4ccco4)cc3)CC2)cc1 | n | n | n | n | n | 10
CCOc1cc(NC(=S)NCCCN2CCOCC2)c(OCC)cc1NC(=O)c1ccccc1 | n | n | n | n | n | n
CCOC(=O)CSc1ccc(C(=O)Nc2ccc(OC)cc2)cn1 | n | n | n | n | n | 9.4
O=C(NC(=S)Nc1ccc(F)cc1)c1ccc2c(c1)OCCO2 | n | n | n | n | n | 9.5
COc1ccc2[nH]cc(CCNS(=O)(=O)c3ccc(C)cc3)c2c1 | x | x | x | x | x | n
COc1cc(/C=N/NC(=O)COc2ccc(-n3cnnn3)cc2)ccc1OCC(N)=O | x | x | x | x | x | 9.2
O=C(OCc1cnc(Cl)s1)c1cccc(Cl)c1Cl | n | 76 | 70 | 51 | n | n
CC(=O)NC1CCC(C(=O)O)(c2ccccc2)C1 (stereo not drawn) | n | n | n | n | n | 9.3
Cc1ccc(N2C(=O)C3N=NN(CC(=O)N4N=C(c5ccccc5)CC4c4ccccc4)C3C2=O)cc1 (stereo not drawn) | n | n | n | n | n | n
O=C1CCCC2(O)C1C(c1cccc(Br)c1)NC(=O)N2Cc1ccccc1 (stereo not drawn) | 49 | n | n | n | n | n
SMILES | Bim-Bcl-XL | Bcl-2 Bim block | Bim-Bcl-B | Bfl-1 Bim block | Bim-Bcl-W | Wee1 stabilizer
O=C(O)/C=C/C(=O)NCCc1ccccc1 | n | n | n | n | n | n
CN1CCN(Cc2cccc(Oc3ccc(Cl)cc3)c2)CC1 | n | n | n | n | n | 10.2
CC1C/C(=C/c2ccccn2)C(=O)/C(=C/c2ccccn2)C1 (stereo not drawn) | n | n | n | n | n | 9.9
O=C(NC(=O)c1ccccc1O)c1ccc(C(F)(F)F)cc1 | x | x | x | x | x | 9.1
CCc1ccccc1N/C(=N\S(=O)(=O)c1ccccc1)C(F)(F)F | n | n | n | n | n | 10.2
CC(C)c1ccc(/C=C2\SC(N3CCOCC3)=NC2=O)cc1 | x | x | x | x | x | 9.2
CCCC1=[N+](CC)CCn2c(C)ccc21 | n | n | n | n | n | n
CCOC(=O)CSc1n[nH]c(NC(=O)c2cccc(C(F)(F)F)c2)n1 | n | n | n | n | n | n
O=C(NC1CCCC1)c1ccc2nc(-c3ccco3)c(-c3ccco3)nc2c1 | n | n | n | n | n | n
CCOC(=O)c1ccc(NC(=O)CNC(=O)c2ccccc2)cc1 | n | n | n | n | n | n
O=C(Oc1oc(-c2ccco2)nc1C=Nc1ccccc1)c1ccoc1 | n | n | n | n | n | 9.0
O=C(NC(=S)Nc1ccc(N2CCOCC2)cc1)c1ccc2c(c1)OCCO2 | n | n | n | n | n | n
CC12COC3(C(=O)Nc4ccc5ccccc5c4)CC1CCC32C (stereo not drawn) | n | n | n | n | n | 9.3
Nc1c(Cl)ncnc1NCC(O)CO (stereo not drawn) | x | x | x | x | x | n
CC(C)CN(CCOc1cccc(N2C(=O)C3=C(CCCC3)C2=O)c1)CC(C)C | n | n | n | n | n | 9.0
Cc1ccc(S(=O)(=O)N2CCN(C(=O)N3CCOCC3)C2c2ccc(N(C)C)cc2)cc1 (stereo not drawn) | n | n | n | n | n | 14
COc1ccc(S(=O)(=O)NCC2CCC(C(=O)NCC(OC)OC)CC2)cc1 (stereo not drawn) | n | n | n | n | n | n
Clc1ccc(-c2nc(-c3cnccn3)no2)cc1 | x | x | x | x | x | n
Cc1cc(C)nc(SCc2cc(=O)c(OC(=O)c3ccc(Cl)c([N+](=O)[O-])c3)co2)n1 | 52.0 | n | n | n | n | n
CCOC(=O)CNC(=S)N(CCCN1CCCCCC1)Cc1cccs1 | n | n | n | n | n | n
CCCOc1ccc(N2C(=O)CC(NCCc3ccc(S(N)(=O)=O)cc3)C2=O)cc1 (stereo not drawn) | n | n | n | n | n | 9.7
Cc1ccccc1-n1c(SCc2cccc(F)c2)nc2[nH]ncc2c1=O | n | n | n | 44.0 | n | n
Cc1ccnn1CC(=O)N/N=C/c1ccco1 | n | n | n | n | n | n
Cc1ccc(N(C(=O)Nc2ccccc2)C2=NCC(C)S2)cc1 (stereo not drawn) | n | n | n | n | n | n
COC(=O)c1cccc(NC(=O)CCc2ccccc2)c1 | n | n | n | n | n | 9.4
SMILES | Bim-Bcl-XL | Bcl-2 Bim block | Bim-Bcl-B | Bfl-1 Bim block | Bim-Bcl-W | Wee1 stabilizer
C=CCc1cc(/C=C/c2nc(O)c([N+](=O)[O-])c(=O)[nH]2)cc(OC)c1O | n | n | n | n | n | 9.0
c1ccc(CSCc2cn3ccccc3n2)cc1 | n | n | n | n | n | n
CCCC(=O)Nc1ccc2c(c1)nc(CN1CCCC1)n2C | n | n | n | n | n | n
Cc1cc(C)n(-c2ccc(C(=O)Nc3cc(S(=O)(=O)N(C)C)ccc3Cl)cc2)n1 | n | n | n | n | n | n
Cc1c(C(=O)Nc2cccc([N+](=O)[O-])c2)csc1-c1ccccc1 | n | n | n | n | n | 10
Cc1c(NC(=O)COC(=O)CCC(=O)c2ccc(Cl)cc2)c(=O)n(-c2ccccc2)n1C | n | n | n | n | n | 9.4
CC(=O)NCCCNS(=O)(=O)c1ccc(C)cc1 | n | n | n | n | n | n
O=C(NCc1ccccc1)C1CCN(S(=O)(=O)N2CCCCCC2)CC1 | n | n | n | n | n | 9.5
c1ccc2sc(N3CCCN(Cc4nc(-c5cnccn5)no4)CC3)nc2c1 | n | n | n | n | n | n
